# VCAM1 TNFa pot: TNF alpha stimulated VCAM1 expression potentiation; HUVEC TNFa-stimulated VCAM-1 immunofluorescence, high-content imaging; scaled per plate to unstimulated/TNFa-only wells; activation, % at 2 µM; 93,000 compounds, 0.19% hits;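 active means activation above the screen mean plus 3 SD, with well images confirming the hit on visual review, cut at about 28% in these data, passing the limit was not always enough; inconclusive means activation above that limit but images do not confirm it; inactive means activation not above that limit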;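 further: signal is the number of cytoplasmic VCAM-1 stained grains per positive cell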
# VCAM1 pot confirm: potentiators of TNFa-induced VCAM1 expression, confirmation, imaging, HUVEC, triplicate retest. shares compounds with VCAM1 TNFa pot. activation, % at 2 µM. AID 1034. 230 tested, under 10 active. HUVEC TNFa-stimulated VCAM-1 immunofluorescence imaging;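 active means activation above 30% in triplicate retests at 2 µM, then confirmed by visual review of the well images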
# Numbers stand for hits; . = inactive; ? = inconclusive. The sample as a whole holds a higher share of hits than the screen did.
SMILES,VCAM1 TNFa pot,others
C=CCc1cccc2cc(C(=O)N3CCN(C(=O)c4ccco4)CC3)c(=O)oc12,.,
Cc1ccc(N(CC(=O)NCc2ccc3c(c2)OCO3)S(C)(=O)=O)cc1,.,
CC1(C)CC(=O)c2cnc(N3CCc4ccccc4C3)nc2C1,.,
COc1cccc(CN2CCN(c3ncccn3)CC2)c1,.,
COC(=O)c1ccc(C2C(C(C)=O)=C(O)C(=O)N2CCO)cc1 (centres undefined),.,
O=C(NCc1cccnc1)c1ccc(COc2cccc3ccccc23)o1,.,
COc1cccc(CNC(=O)C2CCN(S(=O)(=O)c3ccc4c(c3)CCC(=O)N4)CC2)c1,.,
COc1cc2cc(Br)cc(Br)c2nc1C,.,
COc1ccc(/C=N/n2c(-c3ccco3)nc3ccccc3c2=O)cc1,.,
Cc1ccc(-c2nc(C#N)c(NCCN3CCCCC3)o2)cc1,44,VCAM1 pot confirm=.
CCOC(=O)c1nnc2c(Br)c(-c3ccccc3)nn2c1C,.,
O=C(N/N=C/c1ccccc1Cl)c1cccc(F)c1,56,VCAM1 pot confirm=.
O=C(/C=C/NNC(=O)c1ccccc1)c1ccc(Br)cc1,.,
O=C(CN1C(=O)NC2(CCCC2)C1=O)Nc1ccccc1F,.,
Cc1ccc(S(=O)(=O)N2CCOCC2)cc1C(=O)OCC(=O)N1CCc2ccccc2C1,.,
CCCCN(C)C(=O)C1CCC(=O)N(c2cc(OC)c(OC)c(OC)c2)C1c1ccc(OC)cc1 (centres undefined),.,
CCOC(=O)c1cnn(-c2nc(-c3ccc(C)cc3)cs2)c1C(F)(F)F,.,
CCOC(=O)Cc1csc(NC(=O)CSc2nnnn2-c2ccc(C)cc2C)n1,.,
CC(=O)Nc1cccc(NC(=O)c2cc3ccccc3o2)c1,.,
O=S(=O)(NCc1ccccc1)c1ccc(S(=O)(=O)N(Cc2ccccn2)C2CCCC2)cc1,?,VCAM1 pot confirm=.
Cn1ccnc1C(=O)c1cc(=O)c2ccccc2o1,.,
Cc1ccnc(SCCn2c(N3CCCCC3)nc3c2c(=O)n(C)c(=O)n3C)n1,.,
CCSc1nc(O)c(Cc2ccccc2)c(=O)[nH]1,.,
COCCNC(=O)CSc1nc2ccccc2c(=O)n1CC1CCCO1 (centres undefined),.,
CN(C)S(=O)(=O)N(CC(=O)Nc1cccc(F)c1)c1ccccc1,.,
SMILES,VCAM1 TNFa pot,others
CCOC(=O)C1CCCN(S(=O)(=O)c2ccc(F)c(C(=O)Nc3ccc(F)c(F)c3)c2)C1 (centres undefined),.,
COc1ccc(CSc2nnnn2C)cc1F,.,
CC(C)(C)n1ncc(Oc2ccc(Oc3cnn(C(C)(C)C)c(=O)c3Cl)cc2)c(Cl)c1=O,.,
N#CC(c1cccc(Cl)c1)c1ccc2c(C(F)(F)F)cc(C(F)(F)F)nc2n1 (centres undefined),.,
O=C(Nc1ccc(-c2nc3ccccc3o2)cc1)c1ccc2c(c1)OCO2,?,VCAM1 pot confirm=.
CCNCC(O)COCC(O)CNCC (centres undefined),.,
CC1Cc2ccccc2N1C(=O)COc1nc2ccccc2nc1N1CCOCC1 (centres undefined),.,
CCc1c(C)nc(SC)n(CC#N)c1=O,.,
COc1ccc(NC(=O)CSc2nccc(C)n2)cc1,.,
COc1ccc(CS(=O)(=O)/C(Cl)=C(/Cl)C(=O)Nc2ccc(OC)nc2)cc1,.,
C=CCn1c(SCc2nc3ccccc3c(=O)[nH]2)nnc1-c1cc2cc(Cl)ccc2o1,.,
Cn1c(=O)c(C(=O)c2ccccc2)nc2ccccc21,.,
COc1ccc2c(c1OC)C(=O)OC2Nc1ccccn1 (centres undefined),53.6,VCAM1 pot confirm=.
O=C(CSc1cccs1)Nc1ccc2ccccc2c1,.,
CC(C)[C@H](NC(=O)Nc1ccccc1F)C(=O)O,.,
O=C(Cc1ccc(Cl)cc1)Nc1ccc(N2CCN(C(=O)c3ccco3)CC2)c(Cl)c1,.,
COC(=O)c1sc(=S)n(-c2cccc(Cl)c2)c1N,.,
O=C(Nc1cnn(Cc2ccc(Cl)c(Cl)c2)c1)C12CC3CC(CC(C3)C1)C2,.,
O=C(c1ccc(-c2ccccc2)cc1)N1CCN(c2ncccn2)CC1,?,VCAM1 pot confirm=.
O=C(CSc1nnc(-c2ccccc2O)o1)N1CCc2ccccc2C1,32.1,VCAM1 pot confirm=.
Cn1c(Cc2ccccc2)nnc1SCC(=O)Nc1ccc2c(c1)OCO2,.,
Cc1ccccc1/C(N)=N/OC(=O)/C=C/c1ccccc1,38,VCAM1 pot confirm=.
Cc1nc(-c2ccccc2)cc(N2CCCC2)n1,61,VCAM1 pot confirm=.
COc1ccccc1C(=O)Nc1cccc(SC)c1,50.6,VCAM1 pot confirm=.
COc1ccc(C(C#N)(CCC#N)CCC#N)cc1OC,36.8,VCAM1 pot confirm=.
SMILES,VCAM1 TNFa pot,others
CC(NC(=O)c1ccc(Cl)cc1)c1nnc(SCc2ccc([N+](=O)[O-])cc2)n1C (centres undefined),.,
CCOC(=O)c1ccc(-n2nc(C(F)(F)F)c3c(C)cc(=O)oc32)cc1,57.1,
Fc1ccccc1/C=C1\CCCC2=C1Nc1nnnn1C2c1ccccc1F (centres undefined),.,
COc1ccc([C@H]2[C@@H](C#N)[C@H](C#N)N3CCCN23)cc1,.,
O=C(NCc1ccco1)c1n[nH]c(=O)c2ccccc12,.,
Cc1cc(NCc2ccccn2)ccc1Br,.,
COc1ccc2c(C)cc(SCC(=O)N3CCOCC3)nc2c1,?,VCAM1 pot confirm=.
O=C(COc1ccc2ccccc2c1Br)Nn1cnnc1,.,
COc1ccc(-c2onc3ccc(Cl)cc23)cc1,.,
O=C(OCCCN=C1NS(=O)(=O)c2ccccc21)C1CC(=O)N(c2ccc(Cl)cc2)C1 (centres undefined),.,
O=C1OC(Nc2ccc3ncccc3c2)c2ccccc21 (centres undefined),.,
CCOC(=O)Cc1csc(NC(=O)CSc2nc(N)c3c(C)c(C)sc3n2)n1,33,VCAM1 pot confirm=.
CS(=O)(=O)N(Cc1ccco1)Cc1ccccc1Cl,.,
CCOC(=O)C1CCN(Cc2c(F)cccc2Cl)CC1,.,
Cc1nc2sc(C(c3cccc(F)c3)N3CCCC(C)C3)c(O)n2n1 (centres undefined),.,
CC(C)Cn1c(SCC(=O)NC(=O)NC2CCCC2)nc2ccccc21,.,
Cn1c(SCC(=O)NCc2ccc(F)cc2)nc2ccccc21,49.9,VCAM1 pot confirm=.
O=C(COc1ccc2ccccc2c1)N1CCN(c2ccccc2O)CC1,.,
O=C(CSc1nnnn1-c1ccccc1Cl)Nc1ccc2c(c1)OCCO2,.,
O=C(COC(=O)C1CC(=O)N(c2nc(-c3ccccc3)cs2)C1)c1ccccc1 (centres undefined),55.1,VCAM1 pot confirm=.
Cc1nc2ccccc2n1CC(O)COCC1CC=CCC1 (centres undefined),?,VCAM1 pot confirm=.
Cc1cc(S(=O)(=O)N(Cc2ccc(F)cc2)CC2CCCO2)ccc1-n1cnnn1 (centres undefined),.,
CON/C=C(\C=Nc1ccc(Cl)cc1)c1ncc(C(F)(F)F)cc1Cl,.,
CCOC(=O)Cc1csc(/C(=N/O)C(N)=O)n1,.,
CSc1nc(C)cc(SCC(=O)Nc2ccccc2)n1,56,VCAM1 pot confirm=.
CN(C(=O)c1ccc(Cl)cc1)C1=CCCCC1CCC#N (centres undefined),.,
O=C(C1CCN(C2CC(=O)N(c3ccc(Cl)cc3)C2=O)CC1)N1CCOCC1 (centres undefined),.,
